Assay results from PubChem BioAssay AID1159580 (chemical genetic matrix, 2015).
Screen size: about 5,500 compounds; about 2,000 (36%) were called active. Inconclusive results (about 18%) are left out. Cut-off read from the data, not from the text of the source: active = normalized growth mostly below about 0.91 (no sharp cut-off); inconclusive = no clear call, values can overlap the other calls; inactive = mostly above about 0.92. The list shows a part of the results.

Assay: chemical genetic growth profiling, strain panel (AID 1159580);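 note: tested at 20 µM; growth read once vehicle control cultures reached saturation at 30 °C; 1 = growth at the plate median or of vehicle wells; lower values mean less growth of the strain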
Conditions: growth OD

Measured: normalized growth

COc1ccc2c(c1)OC[C@@H](Cc1ccc(OC)c(OC)c1)[C@H]2O
inactive: S. cerevisiae deletion strains, locus YJR066W, strain TOR1, stronger effect = lower value 0.913 | S. cerevisiae deletion strains, locus YKL009W, strain mrt4, stronger effect = lower value 0.954 | S. cerevisiae deletion strains, locus YKL068W, stronger effect = lower value 0.973 | S. cerevisiae deletion strains, locus YKL085W, strain MDH1 (second series), stronger effect = lower value 0.976 | S. cerevisiae deletion strains, locus YKL085W, strain MDH1, stronger effect = lower value 0.976 | S. cerevisiae deletion strains, locus YKL160W, strain elf1, stronger effect = lower value 1.01 | S. cerevisiae deletion strains, locus YKL190W, strain CNB1, stronger effect = lower value 0.997 | S. cerevisiae deletion strains, locus YKR026C, strain gcn3, stronger effect = lower value 1 | S. cerevisiae deletion strains, locus YKR091W, strain srl3, stronger effect = lower value 1 | S. cerevisiae deletion strains, locus YLL001W, strain dnm1, stronger effect = lower value 0.979 | S. cerevisiae deletion strains, locus YLL026W, stronger effect = lower value 0.996 | S. cerevisiae deletion strains, locus YLL041C, strain sdh2, stronger effect = lower value 1 | S. cerevisiae deletion strains, locus YLR027C, strain aat2, stronger effect = lower value 1.01 | S. cerevisiae deletion strains, locus YLR058C, strain SHM2, stronger effect = lower value 1 | S. cerevisiae deletion strains, locus YLR102C, strain apc9, stronger effect = lower value 0.981 | S. cerevisiae deletion strains, locus YLR113W, strain HOG1, stronger effect = lower value 0.871 | S. cerevisiae deletion strains, locus YLR221C, strain rsa3, stronger effect = lower value 1.01 | S. cerevisiae deletion strains, locus YLR258W, strain gsy2, stronger effect = lower value 0.994 | S. cerevisiae deletion strains, locus YLR262C, strain YPT6, stronger effect = lower value 0.641 | S. cerevisiae deletion strains, locus YLR268W, strain sec22, stronger effect = lower value 0.997 | S. cerevisiae deletion strains, locus YLR320W, strain mms22, stronger effect = lower value 1.01 | S. cerevisiae deletion strains, locus YLR330W, strain CHS5, stronger effect = lower value 0.984 | S. cerevisiae deletion strains, locus YLR342W, strain FKS1 (second series), stronger effect = lower value 1.02 | S. cerevisiae deletion strains, locus YLR342W, strain FKS1, stronger effect = lower value 1 | S. cerevisiae deletion strains, locus YLR357W, strain rsc2, stronger effect = lower value 1.01 | S. cerevisiae deletion strains, locus YLR370C, strain arc18, stronger effect = lower value 1 | S. cerevisiae deletion strains, locus YLR371W, strain rom2, stronger effect = lower value 0.96 | S. cerevisiae deletion strains, locus YLR384C, strain iki3, stronger effect = lower value 1.01 | S. cerevisiae deletion strains, locus YLR418C, strain cdc73, stronger effect = lower value 1.04 | S. cerevisiae deletion strains, locus YML016C, strain PPZ1, stronger effect = lower value 1 | S. cerevisiae deletion strains, locus YML032C, strain rad52, stronger effect = lower value 0.975 | S. cerevisiae deletion strains, locus YML120C, strain ndi1, stronger effect = lower value 1 | S. cerevisiae deletion strains, locus YML124C, strain tub3, stronger effect = lower value 0.976 | S. cerevisiae deletion strains, locus YMR058W, strain fet3, stronger effect = lower value 1.02 | S. cerevisiae deletion strains, locus YMR078C, strain ctf18, stronger effect = lower value 0.977 | S. cerevisiae deletion strains, locus YMR125W, strain sto1, stronger effect = lower value 1.01 | S. cerevisiae deletion strains, locus YMR129W, stronger effect = lower value 1.01 | S. cerevisiae deletion strains, locus YMR205C, strain PFK2, stronger effect = lower value 0.966 | S. cerevisiae deletion strains, locus YMR223W, strain ubp8, stronger effect = lower value 0.976 | S. cerevisiae deletion strains, locus YMR231W, strain pep5, stronger effect = lower value 0.981 | S. cerevisiae deletion strains, locus YMR307W, strain GAS1, stronger effect = lower value 1.11 | S. cerevisiae deletion strains, locus YNL067W, strain RPL9B, stronger effect = lower value 1.02 | S. cerevisiae deletion strains, locus YNL071W, strain lat1, stronger effect = lower value 1 | S. cerevisiae deletion strains, locus YNL153C, strain GIM3, stronger effect = lower value 1.03 | S. cerevisiae deletion strains, locus YNL183C, strain NPR1, stronger effect = lower value 0.867 | S. cerevisiae deletion strains, locus YNL209W, strain ssb2, stronger effect = lower value 1.02 | S. cerevisiae deletion strains, locus YNL233W, strain BNI4, stronger effect = lower value 1.02 | S. cerevisiae deletion strains, locus YNL248C, strain rpa49, stronger effect = lower value 1.01 | S. cerevisiae deletion strains, locus YNL250W, strain rad50, stronger effect = lower value 0.962 | S. cerevisiae deletion strains, locus YNL271C, strain bni1, stronger effect = lower value 0.977 | S. cerevisiae deletion strains, locus YNL298W, strain CLA4, stronger effect = lower value 0.991 | S. cerevisiae deletion strains, locus YNL307C, strain MCK1, stronger effect = lower value 0.971 | S. cerevisiae deletion strains, locus YNL322C, strain KRE1 (second series), stronger effect = lower value 0.973 | S. cerevisiae deletion strains, locus YNR049C, strain mso1, stronger effect = lower value 1.01 | S. cerevisiae deletion strains, locus YNR052C, strain pop2, stronger effect = lower value 0.978 | S. cerevisiae deletion strains, locus YOL012C, strain htz1 1.24 | S. cerevisiae deletion strains, locus YOL147C, strain pex11, stronger effect = lower value 0.983 | S. cerevisiae deletion strains, locus YOR001W, strain rrp6, stronger effect = lower value 1.03 | S. cerevisiae deletion strains, locus YOR061W, strain CKA2, stronger effect = lower value 0.999 | S. cerevisiae deletion strains, locus YOR069W, strain VPS5, stronger effect = lower value 0.995 | S. cerevisiae deletion strains, locus YOR070C, strain gyp1, stronger effect = lower value 1 | S. cerevisiae deletion strains, locus YOR080W, strain dia2, stronger effect = lower value 1.01 | S. cerevisiae deletion strains, locus YOR083W, strain WHI5, stronger effect = lower value 0.997 | S. cerevisiae deletion strains, locus YOR106W, strain vam3, stronger effect = lower value 0.99 | S. cerevisiae deletion strains, locus YOR136W, strain idh2, stronger effect = lower value 0.986 | S. cerevisiae deletion strains, locus YOR144C, strain elg1, stronger effect = lower value 0.995 | S. cerevisiae deletion strains, locus YOR184W, strain ser1, stronger effect = lower value 0.964 | S. cerevisiae deletion strains, locus YOR231W, strain MKK1, stronger effect = lower value 0.93 | S. cerevisiae deletion strains, locus YOR265W, strain rbl2, stronger effect = lower value 1.01 | S. cerevisiae deletion strains, locus YOR270C, strain vph1, stronger effect = lower value 1.01 | S. cerevisiae deletion strains, locus YOR290C, strain snf2, stronger effect = lower value 0.987 | S. cerevisiae deletion strains, locus YOR316C, strain cot1, stronger effect = lower value 0.969 | S. cerevisiae deletion strains, locus YPL051W, strain arl3, stronger effect = lower value 0.997 | S. cerevisiae deletion strains, locus YPL078C, strain atp4, stronger effect = lower value 1.02 | S. cerevisiae deletion strains, locus YPL106C, strain sse1, stronger effect = lower value 1.03 | S. cerevisiae deletion strains, locus YPL240C, strain hsp82, stronger effect = lower value 1.01 | S. cerevisiae deletion strains, locus YPL241C, strain CIN2, stronger effect = lower value 1 | S. cerevisiae deletion strains, locus YPL256C, strain CLN2, stronger effect = lower value 0.907 | S. cerevisiae deletion strains, locus YPR119W, strain clb2, stronger effect = lower value 0.974 | S. cerevisiae deletion strains, locus YPR141C, strain kar3, stronger effect = lower value 0.979 | S. cerevisiae deletion strains, locus YPR163C, strain tif3, stronger effect = lower value 0.974 | S. cerevisiae deletion strains, locus YPR167C, strain met16, stronger effect = lower value 0.959 | S. cerevisiae deletion strains, strain wtn01, stronger effect = lower value 0.97 | S. cerevisiae strains, strain wild type, stronger effect = lower value 0.995
active: S. cerevisiae deletion strains, locus YKR001C, strain vps1, stronger effect = lower value 0.84 | S. cerevisiae deletion strains, locus YLR039C, strain RIC1, stronger effect = lower value 0.675 | S. cerevisiae deletion strains, locus YLR262C, strain YPT6 (second series), stronger effect = lower value 0.755
